# Test results taken from PubChem BioAssay AID588342 (National Center for Advancing Translational Sciences (NCATS), 2011).
# In all, about 360,000 compounds went through this assay and about 25,000 (6.9%) were called active. Inconclusive results (about 9%) are left out. For the sample, actives were picked, then their nearest neighbours and some compounds at random. Unmarked numbers belong to inactive results. Calls come from the whole dose curve; as a rule, active = well fitted inhibition curve with a large enough effect; inconclusive = small, poorly fitted or top-dose-only effect; inactive = flat fitted curve, though single readings scatter.
# Biological target: Luciferin 4-monooxygenase (Photinus pyralis) (UniProt P08659)
# Sequence (P08659 whole entry, looked up): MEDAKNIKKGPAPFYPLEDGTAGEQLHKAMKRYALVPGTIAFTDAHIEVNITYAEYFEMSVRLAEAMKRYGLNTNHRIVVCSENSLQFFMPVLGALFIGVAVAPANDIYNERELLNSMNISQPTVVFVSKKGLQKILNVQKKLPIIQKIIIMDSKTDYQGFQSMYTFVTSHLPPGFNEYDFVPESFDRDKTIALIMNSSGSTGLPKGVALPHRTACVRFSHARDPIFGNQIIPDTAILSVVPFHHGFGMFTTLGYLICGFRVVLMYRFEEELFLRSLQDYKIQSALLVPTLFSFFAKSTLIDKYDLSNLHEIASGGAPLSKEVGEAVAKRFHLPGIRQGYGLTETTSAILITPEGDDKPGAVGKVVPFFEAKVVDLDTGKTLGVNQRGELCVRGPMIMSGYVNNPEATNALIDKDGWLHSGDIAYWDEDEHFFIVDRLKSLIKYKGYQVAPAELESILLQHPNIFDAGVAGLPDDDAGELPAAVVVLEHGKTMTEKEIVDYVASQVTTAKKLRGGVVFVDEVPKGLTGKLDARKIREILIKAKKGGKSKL
# Assay: qHTS profiling assay for firefly luciferase inhibitor/activator using purifed enzyme and Km concentrations of substrates (counterscreen for miR-21 project); note: nearly all actives have a fitted effect of over 55% in size;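 for activity change, negative = inhibition: plate controls were vehicle for no effect and reference inhibitor for full effect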
# Conditions: purified FLuc, luminescence inhibition; series mostly up to 57.5 µM; activity change, negative = inhibition: at the top concentration
# Text: MLPCN Grant: 1 R21 NS059478-01 (miR-21 grant) Assay Provider: NCGC NCGC Assay Overview: Firefly (Photinus pyralis) luciferase is one of the most commonly used transcriptional reporters for a number of reasons. It is considered one of the more dynamically responsive reporters -that is, responsive to changes in reporter transcription - as it requires no post-translational modifications and is enzymatically active directly after protein synthesis (Wood, 1998). Additionally, the half-life of the luciferase protein is short relative to other reporter-gene products (Wood, 1995). Whereas reporters with long half-lives potentially allow for increased signal due to accumulation of reporter-gene product, once accumulated in the cell, dynamic changes in reporter-gene expression may be difficult to detect(Fan and Wood, 2007; Almond et al., 2004). It has been shown that wild-type P. pyralis luciferase has a half-life of approximately […] hours in mammalian cells (Thompson et al., 1991). Firefly luciferase reporter-gene assays are also generally considered one of the most sensitive assay types (Wood, 1995; Wood, 1998). Although light produced in a bioluminescence reaction is of lower intensity than that produced during fluorescence emission, this is offset by little to no background light inherent to luminescent assays. Thus the luciferase reporter can be expressed at much lower levels than fluorescent proteins while still providing robust signal. # However, it was initially observed, in 1991, by Thompson et al., that compounds that resemble the substrates of firefly luciferase (FLuc) can act as competitive inhibitors of the enzyme, and that these compounds, upon interaction with luciferase in the cell, can actually stabilize the protein and increase its half-life. Accumulated intracellular FLuc protein can be measured as an increase in luminescence signal, upon addition of detection reagents (which contain high concentrations of FLuc substrates) commonly used in high-throughput screening. In cell-based reporter gene assays that use FLuc as the reporter gene to quantitate the potential influence of a given compound against the target biology, this apparent increase in luminescence can mistakenly be interpreted as identification of a compound that is active against the target of interest. This is the case for the miR-21 FLuc reporter gene assay used to identify inhibitors of the miR-21 pathway (PubChem AID 2289) - compounds of interest will inhibit miR-21 biogenesis/expression or activity, and are identified by causing an increase in luminescence, due to increased FLuc translation. However, FLuc inhibitory compounds that stabilize the FLuc protein will give an identical read-out, making it difficult to distinguish compounds that are active against the target from those active against FLuc. Previous profiling work to determine the prevalence of compounds that affect FLuc enzymatic activity (PubChem AID 411) identified that ~3% of the MLSMR library (then at ~72K) inhibited FLuc. […] Since the MLSMR had grown to ~350K compounds, and since it was expected that a significant percentage of compounds found active in the miR-21 FLuc assay would be FLuc inhibitors, the library was screened for activity against FLuc using a biochemical assay of purified FLuc and KM concentrations of FLuc substrates (D-luciferin and ATP).
# NCGC Assay Protocol Summary: Reagents: 50mM Tris acetate, pH 7.5; 10mM Mg acetate; 10uM D-luciferin (Sigma #L9504); 10uM ATP; 0.01% Tween-20; 0.05% BSA; 10nM P. pyralis luciferase (Sigma #L9506) Control compounds used were two known firefly luciferase inhibitors (compounds (2) and (5) in Auld et al., 2010), and DMSO. […]
Structure (SMILES),"activity change, negative = inhibition",Potency
Cc1ccc(NC(=O)c2cccc(S(=O)(=O)N3CCCc4ccccc43)c2)nc1,0.271%,–
O=C(Nc1ccccc1)C1CCN(C(=O)c2ccc(Br)cc2)CC1,3.48%,–
CCCCN1C(=O)c2[nH]nc(-c3ccccc3O)c2C1c1cccc(OCc2ccccc2)c1 (stereo unspecified),1.47%,–
Cc1cc(C)cc(-n2c(SCC(=O)NCC3CCCO3)nc3c([nH]c4ccccc43)c2=O)c1 (stereo unspecified),-0.071%,–
c1ccc(Nc2nc(-c3ccncc3)cs2)nc1,–,4.78 µM (active)
CC(=O)Nc1ccc(/C=N/NC(=O)c2cccs2)cc1,–,12 µM (active)
Cc1ccc(C(=O)NCCNC(=O)c2cnccn2)cc1,-0.972%,–
CCOC(=O)c1c(NC(=O)c2cc(CC)on2)sc(C(C)=O)c1C,0.398%,–
Cc1ccc(O)c(NC(=O)c2cc(-c3ccco3)on2)c1,–,6.01 µM (active)
COc1ccccc1C(=O)NC(CCSC)C(=O)N1CCN(C/C=C/c2ccccc2)CC1 (stereo unspecified),11.5%,–
O=C(O)Cc1ccc(NC(=O)Nc2cccc3ccccc23)cc1,-15.7%,–
CN(Cc1ccc(F)cc1)C(=O)COc1ccc2ccccc2c1,-8.15%,–
Cc1ccc(C2=Nc3c(ccc4ccccc34)C(c3ccncc3)=NN2)cc1,3.9%,–
COc1cccc(N=C2SC(C(=O)Nc3cccc(Cl)c3)CC(=O)N2C)c1 (stereo unspecified),-13.3%,–
O=C(NCc1ccccc1)C(=O)NCC(c1ccco1)S(=O)(=O)c1ccc(Cl)cc1 (stereo unspecified),-1.18%,–
COc1cccc(C(=O)CC(=O)C(=O)Nc2ccc([N+](=O)[O-])cc2C)c1,-0.0338%,–
COC(=O)c1cc(OC)c(OC)cc1NC(=O)CSc1ccc(C)cc1,0.552%,–
CCOc1ccc(C(=O)Nc2c3c(nn2-c2ccccc2)CS(=O)(=O)C3)cc1,2.36%,–
CCOc1ccc(NC(=O)Cn2c(C)ccc(C#N)c2=O)cc1,-4.3%,–
CCNc1nc(SCCOc2ccccc2)nc(N(C)C)n1,-13.8%,–
COc1ccc(S(=O)(=O)c2cn(C)c3cc(N4CCCCC4)c(F)cc3c2=O)cc1,2.55%,–
Cn1c(=O)[nH]c(=O)c2c1nc(CN1CCN(c3ccccc3F)CC1)n2CCc1ccccc1,1.71%,–

Structure (SMILES),"activity change, negative = inhibition",Potency
O=C(COC(=O)c1ccccc1Cl)NC1CCCCCCC1,–,12 µM (active)
CCCCOc1ccc(-c2nnc(-c3ccco3)o2)cc1,–,2.39 µM (active)
Cc1nc2nc(SCC(=O)NC3CCC(C)CC3)nn2c(C)c1Cc1ccccc1Cl (stereo unspecified),-17.6%,–
O=C(NNC(=O)C(O)c1ccccc1)NC1CCCCC1 (stereo unspecified),3.66%,–
Cc1nnc(SCc2cc(=O)c3cc(F)ccc3[nH]2)n1C,-1.2%,–
COc1ccccc1NC(=O)CSC1=Nc2ccccc2C2=NC(CC(=O)NCc3cccs3)C(=O)N12 (stereo unspecified),4.48%,–
COc1ccc(NC(=O)C2C3CCC(O3)C2C(=O)O)cc1OC (stereo unspecified),3.96%,–
CCC(=O)N1c2ccccc2CC1C(=O)N1CCN(c2ccccc2)CC1 (stereo unspecified),2.76%,–
O=C(Cc1ccccc1)NCC1OCCc2ccccc21 (stereo unspecified),5.57%,–
CC1=CC2=NC(=O)/C(=C/c3coc4ccccc4c3=O)C(=N)N2O1,-16.2%,–
O=C(Nc1cccc([N+](=O)[O-])c1)Nn1cnnc1,2.4%,–
CC(C)C(=O)Nc1cccc(C(=O)Nc2ccc3c(c2)OCO3)c1,–,8.49 µM (active)
O=c1c(Cl)c(NC2CC2)cnn1-c1ccccc1,3.08%,–
CCOc1ccc(CCNC(=O)CN(c2ccc(C)cc2)S(=O)(=O)N(C)C)cc1OCC,4.44%,–
COC(=O)Cc1ccc(OC(=O)C2CCN(S(=O)(=O)c3ccc(OC)c(OC)c3)CC2)cc1,1.97%,–
CSc1ccc(CCNC(=O)c2cnn(-c3ccccc3)c2-n2cccc2)cc1,-14.2%,–
CCOc1cc(C(=O)NCCc2csc3nc(-c4ccc(C)cc4)nn23)cc(OCC)c1OCC,6.07%,–
O=C(CSc1nccn1Cc1ccc(Cl)cc1)NCc1ccccc1,-9.76%,–
O=C(Nc1ccccc1Br)c1cc(CN2CCCC2)on1,-18.8%,–
Cc1cc(Cl)c2oc(C(=O)N(C)C(C)c3ccccn3)c(C)c2c1 (stereo unspecified),–,19 µM (active)
COc1ccc(CCCc2nnc(SCc3nc4ccccc4c(=O)[nH]3)n2C)cc1,2.77%,–
C[C@H](NC(=O)c1ccccc1)C(=O)OCC(=O)c1c[nH]c2ccccc12,-19.2%,–

Structure (SMILES),"activity change, negative = inhibition",Potency
CC(=O)NS(=O)(=O)c1ccc(NC(=O)/C=C/c2ccccc2Cl)cc1,–,12 µM (active)
O=C1C2N=NN(CC(=O)N3N=C(c4cccc5ccccc45)CC3c3ccccc3)C2C(=O)N1c1ccccc1 (stereo unspecified),5.45%,–
CCCN(CCC)C(=O)C(Cc1ccccc1)NS(=O)(=O)c1ccc2c(c1)c(=O)n(C)c(=O)n2C (stereo unspecified),-0.122%,–
COc1ccc(C(=O)NCC(c2ccc(N(C)C)cc2)N2CCc3ccccc32)c(OC)c1 (stereo unspecified),-7.32%,–
Cc1sc2ncnc(N3CCC(C(=O)Nc4nc5ccc(Cl)cc5s4)CC3)c2c1C,–,15.1 µM (active)
Cc1cccc(CSc2nc3ccncc3n2CC(=O)N(C)C2CCCCC2)c1,-10.8%,–
Cc1cccc(OCCC(=O)Nc2ccccc2C(N)=O)c1,-0.608%,–
COc1cccc2c1cc1c(=O)n(CC(=O)N3CCN(c4ccccc4)CC3)nc(C)n12,-1.6%,–
C/C(=N/NC(=O)c1ccn(C)n1)c1ccncc1,-5.86%,–
CCCSc1ncc(Cl)c(C(=O)Nc2sc3c(c2C(=O)NCCOC)CCCC3)n1,-5.29%,–
CC1CCc2c(sc3nc4n(c(=O)c23)CCS4)C1 (stereo unspecified),–,21.3 µM (active)
CCC1C=C(c2ccccc2)C=CN=C1N(CC)CC (stereo unspecified),0.24%,–
Cc1cc(C)cc(Nc2ncnc3onc(-c4ccc(F)cc4)c23)c1,0.145%,–
CCCOc1ccc(NC(=O)C2CCCNC2=O)cc1 (stereo unspecified),3.63% [at 2.3 µM],–
CC(=N\NC(=O)c1cc(Br)ccc1O)/C(=N/O)C(=O)Nc1ccccc1,–,15.1 µM (active)
Cc1ccc(S(=O)(=O)c2nnn3c2nc(N2CCN(c4ccccc4F)CC2)c2cc(Cl)ccc23)cc1C,3.15%,–
CCn1c(=O)c2cc(C(=O)NCCc3ccc(Cl)cc3)sc2c2ccccc21,-6.83%,–
CCC1CN(S(=O)(=O)c2cc(-c3cc(C)no3)ccc2C)c2cc(C)ccc2O1 (stereo unspecified),-4.43%,–
COc1ccc2oc(=N)c(C(=O)Nc3ccc(Br)cc3)cc2c1,2.17%,–
CCCCSc1nnc2c(n1)OC=Nc1ccccc1-2,–,23.9 µM (active)
COc1cccc(CNC(=O)c2cc(=O)[nH]c3ccc(S(=O)(=O)N4CCCCC4)cc23)c1,3.34%,–
COc1ccccc1CNS(=O)(=O)c1cc(C(=O)NCc2ccccn2)c(Cl)cc1Cl,1.54%,–
